Assay results as given in PubChem BioAssay AID1159580 (chemical genetic matrix, 2015).
Out of some 5,500 compounds screened, about 2,000 (36%) were called active. About 18% were inconclusive and are not listed. No stated cut-off is given here; in the data, active means normalized growth mostly below about 0.91 (no sharp cut-off); inconclusive means no clear call, values can overlap the other calls; inactive means mostly above about 0.92. The list shows a part of the results.

Test: chemical genetic growth profiling, strain panel (AID 1159580);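 further: tested at 20 µM; growth read once vehicle control cultures reached saturation at 30 °C; 1 = growth at the plate median or of vehicle wells; lower values mean less growth of the strain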
Settings: S. cerevisiae deletion strains, growth OD

Measured: normalized growth

COc1cc(C(O)CO)ccc1O (configuration not stated)
inactive: locus YAL040C, strain CLN3, active compounds read low 0.993 | locus YCL061C, strain MRC1 (second series), active compounds read low 0.985 | locus YDR363W, strain ESC2, active compounds read low 0.995 | locus YER002W, strain NOP16, active compounds read low 0.988 | locus YGR078C, strain PAC10, active compounds read low 0.982 | locus YNL128W, strain TEP1, active compounds read low 0.991 | locus YNL153C, strain GIM3, active compounds read low 1.04 | locus YNL175C, strain NOP13, active compounds read low 0.998 | locus YNL197C, strain WHI3, active compounds read low 1 | locus YNL224C, strain SQS1, active compounds read low 0.988 | locus YNL322C, strain KRE1, active compounds read low 0.992 | locus YOR083W, strain WHI5 (second series), active compounds read low 1.08 | locus YPL055C, strain LGE1, active compounds read low 0.968

C=CCc1ccc(OC)cc1
inactive: locus YAL021C, strain ccr4, active compounds read low 0.982 | locus YAL026C, strain drs2, active compounds read low 1.03 | locus YAL030W, strain snc1, active compounds read low 1 | locus YBL061C, strain skt5, active compounds read low 1.01 | locus YBR009C, strain hhf1, active compounds read low 1.01 | locus YBR023C, strain chs3, active compounds read low 1.01 | locus YBR171W, strain sec66, active compounds read low 1.01 | locus YBR231C, strain swc5, active compounds read low 1.02 | locus YBR279W, strain paf1, active compounds read low 0.995 | locus YCL011C, strain gbp2, active compounds read low 0.988 | locus YCL016C, strain dcc1, active compounds read low 1 | locus YCL069W, strain vba3, active compounds read low 0.999 | locus YCR088W, strain abp1, active compounds read low 1.01 | locus YDL005C, strain med2, active compounds read low 1.02 | locus YDL040C, strain nat1, active compounds read low 0.999 | locus YDR001C, strain nth1, active compounds read low 1 | locus YDR069C, strain doa4, active compounds read low 1.01 | locus YDR137W, strain rgp1, active compounds read low 0.994 | locus YDR159W, strain sac3, active compounds read low 1.06 | locus YDR195W, strain ref2 1 | locus YDR297W, strain sur2, active compounds read low 1.04 | locus YDR334W, strain swr1, active compounds read low 1.01 | locus YDR335W, strain msn5, active compounds read low 0.996 | locus YDR392W, strain spt3, active compounds read low 0.919 | locus YEL003W, strain gim4, active compounds read low 1.01 | locus YEL037C, strain rad23, active compounds read low 1.01 | locus YEL061C, strain CIN8 (second series), active compounds read low 0.995 | locus YER015W, strain faa2, active compounds read low 1.01 | locus YER016W, strain bim1, active compounds read low 1.01 | locus YER111C, strain swi4, active compounds read low 1 | locus YER155C, strain BEM2 (second series), active compounds read low 1.04 | locus YFR010W, strain ubp6, active compounds read low 1.03 | locus YGL167C, strain pmr1, active compounds read low 1.01 | locus YGL173C, strain kem1, active compounds read low 1.03 | locus YGL227W, strain vid30, active compounds read low 1.01 | locus YGL240W, strain doc1, active compounds read low 1.02 | locus YGL253W, strain hxk2, active compounds read low 1.02 | locus YHR013C, strain ard1, active compounds read low 1.01 | locus YHR027C, strain rpn1, active compounds read low 1.01 | locus YHR030C, strain SLT2, active compounds read low 1 | locus YHR079C, strain IRE1, active compounds read low 0.989 | locus YHR142W, strain chs7, active compounds read low 0.992 | locus YJL092W, strain hpr5, active compounds read low 1.01 | locus YJL095W, strain BCK1 (second series), active compounds read low 1.01 | locus YJL095W, strain BCK1, active compounds read low 0.995 | locus YJL115W, strain asf1, active compounds read low 1.01 | locus YJL129C, strain trk1, active compounds read low 1.03 | locus YJL154C, strain vps35, active compounds read low 1 | locus YJL164C, strain tpk1, active compounds read low 0.98 | locus YJL166W, strain qcr8, active compounds read low 1.01 | locus YJL187C, strain SWE1, active compounds read low 0.997 | locus YJR066W, strain TOR1, active compounds read low 0.939 | locus YKL160W, strain elf1, active compounds read low 0.979 | locus YKR026C, strain gcn3, active compounds read low 1.01 | locus YKR091W, strain srl3, active compounds read low 1 | locus YLL001W, strain dnm1, active compounds read low 0.996 | locus YLL026W, active compounds read low 1.02 | locus YLL041C, strain sdh2, active compounds read low 1 | locus YLR027C, strain aat2, active compounds read low 1.02 | locus YLR113W, strain HOG1, active compounds read low 0.992 | locus YLR221C, strain rsa3, active compounds read low 1.03 | locus YLR258W, strain gsy2, active compounds read low 0.999 | locus YLR262C, strain YPT6 (second series), active compounds read low 0.992 | locus YLR320W, strain mms22, active compounds read low 1.03 | locus YLR342W, strain FKS1, active compounds read low 1.01 | locus YLR357W, strain rsc2, active compounds read low 1.01 | locus YLR370C, strain arc18, active compounds read low 0.995 | locus YLR384C, strain iki3, active compounds read low 1.01 | locus YML120C, strain ndi1, active compounds read low 0.986 | locus YMR058W, strain fet3, active compounds read low 1.02 | locus YMR125W, strain sto1, active compounds read low 0.967 | locus YMR129W, active compounds read low 1.02 | locus YMR205C, strain PFK2, active compounds read low 0.999 | locus YMR231W, strain pep5, active compounds read low 1.01 | locus YNL071W, strain lat1, active compounds read low 0.991 | locus YNL183C, strain NPR1, active compounds read low 0.909 | locus YNL209W, strain ssb2, active compounds read low 0.992 | locus YNL248C, strain rpa49, active compounds read low 0.952 | locus YNL322C, strain KRE1 (second series), active compounds read low 1 | locus YNR049C, strain mso1, active compounds read low 1 | locus YOR001W, strain rrp6, active compounds read low 1.02 | locus YOR070C, strain gyp1, active compounds read low 1.02 | locus YOR080W, strain dia2, active compounds read low 1.02 | locus YOR083W, strain WHI5, active compounds read low 0.974 | locus YOR106W, strain vam3, active compounds read low 0.988 | locus YOR231W, strain MKK1, active compounds read low 1 | locus YOR265W, strain rbl2, active compounds read low 1 | locus YOR270C, strain vph1, active compounds read low 1.04 | locus YOR290C, strain snf2, active compounds read low 0.956 | locus YPL051W, strain arl3, active compounds read low 1.01 | locus YPL078C, strain atp4, active compounds read low 0.96 | locus YPL106C, strain sse1, active compounds read low 1 | locus YPL240C, strain hsp82, active compounds read low 1.02 | locus YPL256C, strain CLN2, active compounds read low 1
